# Measurements from PubChem BioAssay (EPA / NIEHS).
# Activity calls are given as the source filed them. How the source made its calls: active means hit-call score of the fitted dose curve at least 0.9, where 1 is the maximum; inactive means score below 0.9.
# Tests used:
# [1] = ATG_CRE_CIS: Attagene CIS-FACTORIAL HepG2 Assay for human cAMP Responsive Element (CRE) binding protein 3 (AID 2282926); conditions: HepG2 CRE cis-reporter, Attagene multiplexed mRNA; actives raise or lower the signal
# Outline: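 HepG2 cells transiently transfected with a multiplexed reporter library (CRE-driven unit among them) were dosed for 24 h. Reporter mRNA was quantified by RT-PCR, fluorescent labelling, HpaI digestion and capillary electrophoresis, with bidirectional fitting against DMSO baseline.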
# [2] = biological target: CCAAT/enhancer-binding protein beta (Homo sapiens) (UniProt P17676); test: ATG_C_EBP_CIS: Attagene CIS-FACTORIAL HepG2 Assay for human CCAAT/Enhancer Binding Protein (C/EBP) beta (AID 2282927); conditions: HepG2 Attagene cis-factorial transcription factor reporter; actives raise or lower the signal
# Outline: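 HepG2, transient MRTU transfection, 24 h treatment. RT-PCR plus CE fluorescence; DMSO negative control, bidirectional fit.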
# [3] = ATG_CMV_CIS: Attagene CIS-FACTORIAL HepG2 Assay for human CMV (Internal Marker) (AID 2282928); conditions: HepG2 CMV promoter reporter, transcription factor profiling; actives raise or lower the signal;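 further: endpoint acts as a background internal control marker rather than a target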
# Outline: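 After transient transfection of HepG2 with reporter transcription units driven by cis-regulatory promoters, cells receive test chemical for 24 h. Labeled reporter amplicons, digested with HpaI, are sized and quantified by capillary electrophoresis against DMSO.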
# [4] = ATG_DR4_LXR_CIS: Attagene CIS-FACTORIAL HepG2 Assay for human Liver X Receptor (LXR), DR4 submotif (AID 2282929); conditions: HepG2 Attagene DR4 cis-reporter, mRNA transcription; actives raise or lower the signal
# Outline: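 Fluorescence intensity of labelled reporter cDNA fragments, separated by capillary electrophoresis, gives the signal. HepG2 cells bearing cis-regulated reporter constructs were treated 24 h; activity fitted bidirectionally relative to DMSO negative control.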
# [5] = ATG_AP_2_CIS: Attagene CIS-FACTORIAL HepG2 Assay for human Activator Protein 2 (AP-2) (AID 2282932); conditions: HepG2 AP-2 cis-reporter, Attagene transcription factor profiling; actives raise or lower the signal
# Outline: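 Multiplexed mRNA reporter assay in HepG2: cis-regulated units report endogenous factor activity after 24 h treatment. Fluorescence from capillary electrophoresis of RT-PCR products gives the signal, with DMSO as baseline.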
# [6] = ATG_E_Box_CIS: Attagene CIS-FACTORIAL HepG2 Assay for human Enhancer Box (E-box) (AID 2282936); conditions: HepG2 E-box cis-reporter transcription, actives raise or lower the signal
# Outline: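 First, HepG2 cells receive multiple cis-regulated reporter constructs by transient transfection. Next, chemicals are applied for 24 h. Finally, reporter mRNA is quantified via RT-PCR and capillary electrophoresis, with DMSO as baseline.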
# [7] = ATG_EGR_CIS: Attagene CIS-FACTORIAL HepG2 Assay for human Early Growth Response 1 (EGR1) (AID 2282938); conditions: HepG2 Attagene CIS-FACTORIAL EGR reporter mRNA; actives raise or lower the signal
# Outline: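 Activity is taken as induction or loss of reporter mRNA versus DMSO, fitted bidirectionally. Transcripts from cis-regulated reporter units in transiently transfected HepG2 were measured after 24 h by RT-PCR with capillary electrophoresis.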
# [8] = ATG_M_19_CIS: Attagene CIS-FACTORIAL HepG2 Assay for M19 Transcription Factor (Internal Marker) (AID 2282939); conditions: HepG2 Attagene CIS-FACTORIAL M19 internal marker reporter; actives raise or lower the signal
# Outline: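 Following a 24 h exposure, RNA from transfected HepG2 cells was reverse-transcribed, PCR-amplified with reporter-specific primers, end-labelled with 6-FAM and HpaI-digested before capillary separation. Values represent gain or loss versus DMSO.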
# [9] = ATG_Ets_CIS: Attagene CIS-FACTORIAL HepG2 Assay for human Erythroblast Transformation Specific (ETS) (AID 2282941); conditions: HepG2 ETS cis-reporter transcription, actives raise or lower the signal
# Outline: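 Human HepG2 hepatoma cells were transiently transfected with promoter-driven reporter constructs and treated for 24 hours. Reporter transcripts were quantified by RT-PCR with fluorescent primer extension; bidirectional curve fitting used DMSO as reference.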
# [10] = biological target: Hepatocyte nuclear factor 3-beta (Homo sapiens) (UniProt Q9Y261); test: ATG_FoxA2_CIS: Attagene CIS-FACTORIAL HepG2 Assay for human Forkhead box A2 (FOXA2) (AID 2282942); conditions: HepG2 cis-reporter transcription factor activity, 24 h; actives raise or lower the signal
# Outline: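 Reporter transcript induction is measured by fluorescence after capillary electrophoresis of RT-PCR products from HepG2 cells exposed 24 h. Cis-regulated reporter units report endogenous factor activity; curves fitted both directions against DMSO.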
# [11] = ATG_FoxO_CIS: Attagene CIS-FACTORIAL HepG2 Assay for human Forkhead box O (FoxO) (AID 2282943); conditions: HepG2 Attagene cis-reporter, FoxO element, mRNA; actives raise or lower the signal
# Outline: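 Transfected HepG2 reporter cells exposed to test chemical for 24 h; reporter RNA measured by reverse transcription, PCR and fluorescent capillary electrophoresis; curves fitted for increases and decreases against DMSO.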
# [12] = ATG_GATA_CIS: Attagene CIS-FACTORIAL HepG2 Assay for human GATA Binding Protein (AID 2282944); conditions: HepG2 GATA cis-element reporter, Attagene multiplex mRNA; actives raise or lower the signal
# Outline: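 DMSO serves as negative control and baseline for bidirectional fitting of reporter mRNA changes. HepG2 cells bearing transiently transfected cis-promoter reporters were exposed 24 h; transcripts detected via RT-PCR and capillary electrophoresis.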
# [13] = ATG_M_32_CIS: Attagene CIS-FACTORIAL HepG2 Assay for M32 Transcription Factor (Internal Marker) (AID 2282949); conditions: HepG2 Attagene cis-factorial M32 reporter, mRNA; actives raise or lower the signal;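 further: background control marker of the multiplexed CIS panel rather than a real target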
# Outline: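 Internal background marker read-out: RT-PCR/capillary electrophoresis fluorescence of reporter transcripts from transiently transfected HepG2 cells after 24 h chemical exposure. Activity fitted bidirectionally relative to DMSO negative control.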
# [14] = ATG_M_06_CIS: Attagene CIS-FACTORIAL HepG2 Assay for M06 Transcription Factor (Internal Marker) (AID 2282950); conditions: HepG2 Attagene CIS-FACTORIAL M06 internal marker reporter; actives raise or lower the signal
# Outline: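 Fluorescence-labelled RT-PCR products from cis-promoter reporter units, cut with HpaI and resolved by capillary electrophoresis, give the signal. Cells are human HepG2, dosed for 24 h. Serves as background control, fitted relative to DMSO.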
# [15] = ATG_PXRE_CIS: Attagene CIS-FACTORIAL HepG2 Assay for human Pregnane X Receptor Element (PXRE) (AID 2282957); conditions: HepG2 Attagene CIS-FACTORIAL PXRE reporter, mRNA; actives raise or lower the signal
# Outline: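 HepG2 cells transiently transfected with cis-regulated multiple reporter transcription units; endogenous factor activity measured as reporter mRNA 24 h after dosing. RT-PCR, fluorescent primer extension, HpaI digestion, capillary electrophoresis; bidirectional fit versus DMSO baseline.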
# [16] = ATG_Sox_CIS: Attagene CIS-FACTORIAL HepG2 Assay for human SRY-box transcription factor (SOX) (AID 2282960); conditions: HepG2 Attagene cis-factorial SOX reporter, mRNA; actives raise or lower the signal
# Outline: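 Measures mRNA induction of a SOX1-associated reporter in HepG2 after 24 h dosing. Fluorescently labelled RT-PCR fragments are separated by capillary electrophoresis, and gain or loss relative to DMSO control is fitted.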
# [17] = biological target: Transcription factor Sp1 (Homo sapiens) (UniProt P08047); test: ATG_Sp1_CIS: Attagene CIS-FACTORIAL HepG2 Assay for human Specificity Protein 1 (Sp1) (AID 2282961); conditions: HepG2 Sp1 cis-reporter transcription, actives raise or lower the signal
# Outline: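 Cells: HepG2, transiently transfected with cis-regulated multiplexed reporters. Exposure: 24 h. Detection: reporter transcripts amplified, fluorescently labeled, restriction-digested and sized by capillary electrophoresis. Analysis: bidirectional fit relative to DMSO.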
# [18] = ATG_SREBP_CIS: Attagene CIS-FACTORIAL HepG2 Assay for human Sterol Regulatory Element Binding (SREBP) (AID 2282962); conditions: HepG2 Attagene cis-factorial SREBP reporter, mRNA; actives raise or lower the signal
# Outline: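 mRNA induction of transfected cis-promoter reporters in HepG2 cells, 24 h post-dose. Detection: RT-PCR with 6-FAM-labelled products, HpaI digest, capillary electrophoresis. DMSO served as negative control and baseline.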
# [19] = biological target: Signal transducer and activator of transcription 3 (Homo sapiens) (UniProt P40763); test: ATG_STAT3_CIS: Attagene CIS-FACTORIAL HepG2 Assay for human Signal Transducer and Activator of Transcription 3 (STAT3) (AID 2282963); conditions: HepG2, Attagene cis-factorial STAT3 reporter transcription; actives raise or lower the signal
# Outline: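 Values derive from bidirectional fits relative to DMSO of reporter mRNA levels, measured by RT-PCR with capillary electrophoresis, in HepG2 cells carrying transiently transfected cis-regulated reporter units and exposed 24 h.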
# Hepatocyte nuclear factor 3-beta (Homo sapiens), sequence (Q9Y261 whole entry, looked up): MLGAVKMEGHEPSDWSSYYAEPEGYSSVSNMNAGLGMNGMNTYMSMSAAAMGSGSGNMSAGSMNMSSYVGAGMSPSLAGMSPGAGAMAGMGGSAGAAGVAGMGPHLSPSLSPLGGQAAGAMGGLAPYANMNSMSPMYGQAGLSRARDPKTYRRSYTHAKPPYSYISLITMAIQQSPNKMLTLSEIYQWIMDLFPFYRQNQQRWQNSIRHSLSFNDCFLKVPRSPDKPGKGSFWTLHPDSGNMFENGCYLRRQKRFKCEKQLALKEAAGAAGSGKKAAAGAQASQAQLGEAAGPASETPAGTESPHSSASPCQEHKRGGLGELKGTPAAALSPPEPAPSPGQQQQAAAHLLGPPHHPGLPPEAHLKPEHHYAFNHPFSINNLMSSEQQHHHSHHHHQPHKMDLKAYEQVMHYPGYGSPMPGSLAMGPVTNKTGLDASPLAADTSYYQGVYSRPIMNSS
# Signal transducer and activator of transcription 3 (Homo sapiens), sequence (P40763 whole entry, looked up): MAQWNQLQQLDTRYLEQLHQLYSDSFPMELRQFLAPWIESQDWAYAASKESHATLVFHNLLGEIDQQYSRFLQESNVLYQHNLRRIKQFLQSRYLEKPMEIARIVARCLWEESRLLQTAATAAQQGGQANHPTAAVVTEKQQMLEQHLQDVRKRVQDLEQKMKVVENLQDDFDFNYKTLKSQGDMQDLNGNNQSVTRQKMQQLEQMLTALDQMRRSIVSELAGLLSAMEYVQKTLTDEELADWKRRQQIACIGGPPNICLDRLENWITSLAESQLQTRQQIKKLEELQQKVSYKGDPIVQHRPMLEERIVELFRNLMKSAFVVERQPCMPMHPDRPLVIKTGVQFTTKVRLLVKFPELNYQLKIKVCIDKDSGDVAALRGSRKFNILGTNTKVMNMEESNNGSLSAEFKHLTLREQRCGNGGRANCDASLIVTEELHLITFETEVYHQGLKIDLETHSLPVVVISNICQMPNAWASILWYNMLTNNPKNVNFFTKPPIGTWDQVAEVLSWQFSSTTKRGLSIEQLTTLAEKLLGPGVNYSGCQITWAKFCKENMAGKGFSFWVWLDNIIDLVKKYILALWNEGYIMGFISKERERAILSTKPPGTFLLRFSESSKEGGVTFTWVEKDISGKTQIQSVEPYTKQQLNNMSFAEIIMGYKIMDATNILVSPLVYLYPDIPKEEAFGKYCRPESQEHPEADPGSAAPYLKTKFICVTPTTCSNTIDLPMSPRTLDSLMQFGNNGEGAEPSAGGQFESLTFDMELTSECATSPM
# CCAAT/enhancer-binding protein beta (Homo sapiens), sequence (P17676 whole entry, looked up): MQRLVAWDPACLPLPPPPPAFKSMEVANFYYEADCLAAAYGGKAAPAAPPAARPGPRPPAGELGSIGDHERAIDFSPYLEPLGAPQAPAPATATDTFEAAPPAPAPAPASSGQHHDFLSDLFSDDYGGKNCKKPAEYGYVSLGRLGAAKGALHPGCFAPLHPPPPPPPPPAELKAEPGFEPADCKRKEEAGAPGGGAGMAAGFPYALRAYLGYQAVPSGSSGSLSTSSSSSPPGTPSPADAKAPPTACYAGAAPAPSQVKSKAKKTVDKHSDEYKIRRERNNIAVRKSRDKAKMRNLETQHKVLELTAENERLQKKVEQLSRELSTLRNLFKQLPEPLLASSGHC
# Transcription factor Sp1 (Homo sapiens), sequence (P08047 whole entry, looked up): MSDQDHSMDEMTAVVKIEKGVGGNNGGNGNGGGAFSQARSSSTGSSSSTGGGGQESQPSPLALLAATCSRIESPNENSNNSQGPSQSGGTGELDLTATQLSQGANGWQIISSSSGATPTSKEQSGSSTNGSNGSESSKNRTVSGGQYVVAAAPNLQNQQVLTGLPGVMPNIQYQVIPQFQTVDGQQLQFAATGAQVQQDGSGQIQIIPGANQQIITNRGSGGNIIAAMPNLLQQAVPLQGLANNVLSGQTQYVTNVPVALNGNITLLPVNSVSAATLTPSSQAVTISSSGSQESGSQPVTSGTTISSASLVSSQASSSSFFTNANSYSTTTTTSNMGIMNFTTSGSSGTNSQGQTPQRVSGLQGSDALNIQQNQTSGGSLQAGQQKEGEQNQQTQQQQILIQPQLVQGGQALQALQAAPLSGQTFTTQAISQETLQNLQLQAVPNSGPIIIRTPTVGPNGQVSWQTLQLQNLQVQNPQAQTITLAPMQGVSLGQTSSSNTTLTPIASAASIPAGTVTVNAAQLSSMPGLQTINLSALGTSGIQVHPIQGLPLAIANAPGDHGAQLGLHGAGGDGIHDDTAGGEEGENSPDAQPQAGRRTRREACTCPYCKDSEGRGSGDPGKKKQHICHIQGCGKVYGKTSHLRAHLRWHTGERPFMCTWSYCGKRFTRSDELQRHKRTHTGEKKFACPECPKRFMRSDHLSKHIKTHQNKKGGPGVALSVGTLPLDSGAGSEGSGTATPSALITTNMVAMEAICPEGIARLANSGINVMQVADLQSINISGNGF
smiles,measurement,setting,value
C[N+](C)=CCl,outcome,[1],inactive
same,outcome,[2],inactive
same,outcome,[3],inactive
same,outcome,[4],inactive
same,outcome,[5],inactive
same,outcome,[6],inactive
same,outcome,[7],inactive
same,outcome,[8],inactive
same,outcome,[9],inactive
same,outcome,[10],inactive
same,outcome,[11],inactive
same,outcome,[12],inactive
same,outcome,[13],inactive
same,outcome,[14],inactive
same,outcome,[15],inactive
same,outcome,[16],inactive
same,outcome,[17],inactive
same,outcome,[18],inactive
same,outcome,[19],inactive
CCOC(=O)COc1ccc(Cl)cc1Cl,outcome,[1],inactive
same,outcome,[2],inactive
same,outcome,[3],inactive
same,outcome,[4],inactive
same,outcome,[5],inactive
same,outcome,[6],inactive
same,outcome,[7],inactive
same,outcome,[8],inactive
same,outcome,[9],inactive
same,outcome,[10],inactive
same,outcome,[11],inactive
same,outcome,[12],inactive
same,outcome,[13],inactive
same,outcome,[14],inactive
same,outcome,[15],inactive
same,outcome,[16],inactive
same,outcome,[17],inactive
same,outcome,[18],inactive
same,outcome,[19],inactive
CC(C)c1ccc(O)cc1,outcome,[1],inactive
same,outcome,[2],inactive
same,AC50,[3],40.2 µM (active)
same,AC50,[4],140 µM (active)
same,outcome,[5],inactive
same,outcome,[6],inactive
same,outcome,[7],inactive
same,outcome,[8],inactive
same,outcome,[9],inactive
same,outcome,[10],inactive
same,outcome,[11],inactive
same,outcome,[12],inactive
same,outcome,[13],inactive
same,outcome,[14],inactive
same,AC50,[15],33.6 µM (active)
same,outcome,[16],inactive
same,outcome,[17],inactive
same,outcome,[18],inactive
same,outcome,[19],inactive
COC(=O)COc1ccc(Cl)cc1Cl,outcome,[1],inactive
same,outcome,[2],inactive
same,outcome,[3],inactive
same,outcome,[4],inactive
same,outcome,[5],inactive
same,outcome,[6],inactive
same,outcome,[7],inactive
same,outcome,[8],inactive
same,outcome,[9],inactive
same,outcome,[10],inactive
same,outcome,[11],inactive
same,outcome,[12],inactive
same,outcome,[13],inactive
same,outcome,[14],inactive
same,outcome,[15],inactive
same,outcome,[16],inactive
same,outcome,[17],inactive
same,outcome,[18],inactive
same,outcome,[19],inactive
COCC(=O)N(c1c(C)cccc1C)N1CCOC1=O,outcome,[1],inactive
same,outcome,[2],inactive
same,outcome,[3],inactive
same,outcome,[4],inactive
same,outcome,[5],inactive
same,outcome,[6],inactive
same,outcome,[7],inactive
same,outcome,[8],inactive
same,outcome,[9],inactive
same,outcome,[10],inactive
same,outcome,[11],inactive
same,outcome,[12],inactive
same,outcome,[13],inactive
same,outcome,[14],inactive
same,AC50,[15],29.9 µM (active)
same,outcome,[16],inactive
same,outcome,[17],inactive
same,outcome,[18],inactive
same,outcome,[19],inactive
